Records with an inconclusive call do not appear. Where a call stands in place of a potency, no number is given. The source made the active and inactive calls. Unless noted, calls follow the shape of the dose curve; as a rule, active = well fitted inhibition curve with a large enough effect; inconclusive = small, poorly fitted or top-dose-only effect; inactive = no such curve, though single readings can be large or run the other way.
Test: S16 Schwann cell PMP22 intronic element firefly luciferase assay (AID 624032); also: nearly all actives have a fitted effect of over 30% in size
Details: S16 rat Schwann cells, PMP22 element FLuc, 24 h; series mostly up to 57.5 µM
In short: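 Rat S16 Schwann cells stably carrying a PMP22 intronic element-driven Fluc reporter were seeded overnight, then exposed to compounds for 24 h at 37 °C. Luminescence was normalized to PTC124 (positive control) and DMSO (0% activity).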
Potency is read from the fitted curve at half-maximal effect.

Compound	Potency
O=c1c(-c2ccc(O)cc2)coc2cc(O)cc(O)c12	inactive
CN(C)CCOC(c1ccccc1)c1ccccc1	inactive
O=C(c1ccc(OCCN2CCCCC2)cc1)c1c(-c2ccc(O)cc2)sc2cc(O)ccc12	5.1 µM (active)
NS(=O)(=O)c1cc2c(cc1Cl)NCNS2(=O)=O	inactive
COc1ccc2[nH]cc(CCNC(C)=O)c2c1	inactive
CC(=O)OCC(CCn1cnc2cnc(N)nc21)COC(C)=O	inactive
NCCS(=O)(=O)O	inactive
Cn1c(=O)c2c(ncn2C)n(C)c1=O	inactive
Cc1cn([C@H]2C=C[C@@H](CO)O2)c(=O)[nH]c1=O	inactive
N[C@@H](Cc1c[nH]c2ccc(O)cc12)C(=O)O	inactive
C[C@](N)(Cc1ccc(O)c(O)c1)C(=O)O	inactive
CCOC(=O)C(C)(C)Oc1ccc(Cl)cc1	inactive
CC(C)(Oc1ccc(C2CC2(Cl)Cl)cc1)C(=O)O (configuration not stated)	inactive
CC(C)Cc1ccc(C(C)C(=O)O)cc1 (configuration not stated)	inactive
Cc1ccc(C(=O)Nc2ccc(S(=O)(=O)O)c3cc(S(=O)(=O)O)cc(S(=O)(=O)O)c23)cc1NC(=O)c1cccc(NC(=O)Nc2cccc(C(=O)Nc3cc(C(=O)Nc4ccc(S(=O)(=O)O)c5cc(S(=O)(=O)O)cc(S(=O)(=O)O)c45)ccc3C)c2)c1	inactive
CN(Cc1cnc2nc(N)nc(N)c2n1)c1ccc(C(=O)N[C@@H](CCC(=O)O)C(=O)O)cc1	inactive
CS(=O)(=O)Nc1ccc([N+](=O)[O-])cc1Oc1ccccc1	inactive
Cn1cnc2c1c(=O)[nH]c(=O)n2C	inactive
CCC1(c2ccccc2)C(=O)NCNC1=O	inactive

Test: S16 Schwann cell PMP22 intronic element beta-lactamase assay (AID 624044; calls by dose curve; also: nearly all actives have a fitted effect of over 15% in size)
Details: S16 rat Schwann cells, PMP22 element beta-lactamase FRET, 24 h; series mostly up to 38.3 µM
In short: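 Beta-lactamase reporter under a PMP22 intronic regulatory element in stable S16 rat Schwann cells; 24 h compound exposure. 460 nm blue signal normalized between DMSO (0%) and potassium clavulanate, with 535 nm FRET tracking viability; curves classed by r2 and response.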

Compound	Potency
O=c1c(-c2ccc(O)cc2)coc2cc(O)cc(O)c12	25.1 µM (active)
NCCS(=O)(=O)O	inactive
Cc1ccc(-c2cc(C(F)(F)F)nn2-c2ccc(S(N)(=O)=O)cc2)cc1	inactive
N[C@@H](Cc1c[nH]c2ccc(O)cc12)C(=O)O	inactive
CCOC(=O)C(C)(C)Oc1ccc(Cl)cc1	inactive
CC(C)NCC(O)c1ccc(O)c(O)c1 (configuration not stated)	inactive
Cn1cnc2c1c(=O)[nH]c(=O)n2C	inactive
O=C(Nc1ccc([N+](=O)[O-])cc1Cl)c1cc(Cl)ccc1O	2.51 µM (active)

From PubChem BioAssay (NCATS)
